According to PubChem BioAssay (Tox21):
Several values for one entry are separate records, joined by “and”; a condition that tells them apart may be missing. Equal values may be shown once. Inconclusive results are not listed. Activity calls are given as the source filed them. Unless noted, calls follow the shape of the dose curve; as a rule, active = well fitted curve in the direction sought with a large enough effect in the repeat runs; inconclusive = weak or mixed curves; inactive = no such curve, though single readings can be large; an effect the other way counts as inactive or inconclusive.

Columns and labels:
[1] = qHTS assay to identify small molecule agonists of the RXR signaling pathway - cell viability counter screen (AID 1159529); also: nearly all actives have a fitted effect of over 50% in size; also: potency is read from the fitted curve at half-maximal effect
Summary of the method: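 Compounds dissolved in DMSO were pinned onto HEK 293T cells carrying a beta-lactamase reporter under RXR-alpha control and incubated 16 hr. Cytotoxicity was then quantified by CellTiter-Glo luminescence.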

[2] = qHTS assay to identify small molecule antagonists of the retinoid acid receptor (RAR) signaling pathway - cell viability counter screen (AID 1159551); also: nearly all actives have a fitted effect of over 35% in size; also: potency is read from the fitted curve at half-maximal effect
Summary of the method: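 Viability of C3RL4 cells is quantified from ATP by luminescence after 6 h treatment at 37 C with compounds and 1 uM retinol.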

[3] = qHTS assay to identify small molecule antagonists of the estrogen related receptor (ERR) signaling pathway from Tox21 library - cell viability counter screen (AID 1224834); also: nearly all actives have a fitted effect of over 30% in size; also: potency is read from the fitted curve at half-maximal effect
Summary of the method: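 In this quantitative HTS format, ERR cells receive compounds in DMSO and are incubated for 17.5 h at 37 C. Live-cell protease activity is then detected with CellTiter-Fluor.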

[4] = target: Luciferin 4-monooxygenase (Photinus pyralis) (UniProt P08659); experiment: qHTS assay to identify small molecule inhibitors of firefly luciferase (AID 1224835); also: nearly all actives have a fitted effect of over 25% in size; also: potency is read from the fitted curve at half-maximal effect
Sequence of Luciferin 4-monooxygenase (Photinus pyralis) (P08659 whole entry, looked up): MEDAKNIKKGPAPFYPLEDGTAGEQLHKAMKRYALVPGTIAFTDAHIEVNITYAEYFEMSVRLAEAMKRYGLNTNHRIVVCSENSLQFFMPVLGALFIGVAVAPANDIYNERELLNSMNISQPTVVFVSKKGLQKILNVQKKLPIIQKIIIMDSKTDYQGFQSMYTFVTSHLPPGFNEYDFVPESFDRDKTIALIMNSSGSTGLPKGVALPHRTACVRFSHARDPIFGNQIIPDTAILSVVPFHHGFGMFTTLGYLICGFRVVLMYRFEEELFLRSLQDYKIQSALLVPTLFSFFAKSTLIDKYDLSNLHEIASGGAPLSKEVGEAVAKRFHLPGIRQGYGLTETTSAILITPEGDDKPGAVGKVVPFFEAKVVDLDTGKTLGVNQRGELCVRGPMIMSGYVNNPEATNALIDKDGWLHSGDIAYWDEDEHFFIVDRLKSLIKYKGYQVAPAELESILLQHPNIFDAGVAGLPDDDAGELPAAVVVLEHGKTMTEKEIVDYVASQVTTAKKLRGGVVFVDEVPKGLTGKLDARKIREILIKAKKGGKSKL
Summary of the method: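 Biochemical qHTS: compounds run as interplate titrations against purified firefly enzyme, with D-luciferin and ATP each at its KM concentration. Light output recorded by CCD imaging.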

[5] = qHTS assay to identify small molecule agonists of the constitutive androstane receptor (CAR) signaling pathway - cell viability counter screen (AID 1224836); also: nearly all actives have a fitted effect of over 45% in size; also: potency is read from the fitted curve at half-maximal effect
Summary of the method: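 23 h treatment, 37 C, 5% CO2. Cell line: HepG2 stably expressing hCAR with a CYP2B6-2.2kb construct. Co-treatment: PK11195, 0.75 uM final. Read-out: CellTiter-Fluor fluorescence intensity.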

[6] = qHTS assay to identify small molecule antagonists of the constitutive androstane receptor (CAR) signaling pathway - cell viability counter screen (AID 1224837); also: nearly all actives have a fitted effect of over 45% in size; also: potency is read from the fitted curve at half-maximal effect
Summary of the method: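 In quantitative HTS format, compounds at 15 concentrations were applied to HepG2 cells double-transfected with hCAR and CYP2B6-2.2kb under 50 nM CITCO stimulation; live-cell protease activity was read after 23 hr via CellTiter-Fluor.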

[7] = target: Nuclear receptor subfamily 1 group I member 3 (Homo sapiens) (UniProt Q14994); experiment: qHTS assay to identify small molecule agonists of the constitutive androstane receptor (CAR) signaling pathway (AID 1224839);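 also: HepG2 cells stably carrying human CAR and a CYP2B6 luciferase reporter; series mostly up to about 92 µM; nearly all actives have a fitted effect of over 15% in size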
Sequence of Nuclear receptor subfamily 1 group I member 3 (Homo sapiens) (Q14994 whole entry, looked up): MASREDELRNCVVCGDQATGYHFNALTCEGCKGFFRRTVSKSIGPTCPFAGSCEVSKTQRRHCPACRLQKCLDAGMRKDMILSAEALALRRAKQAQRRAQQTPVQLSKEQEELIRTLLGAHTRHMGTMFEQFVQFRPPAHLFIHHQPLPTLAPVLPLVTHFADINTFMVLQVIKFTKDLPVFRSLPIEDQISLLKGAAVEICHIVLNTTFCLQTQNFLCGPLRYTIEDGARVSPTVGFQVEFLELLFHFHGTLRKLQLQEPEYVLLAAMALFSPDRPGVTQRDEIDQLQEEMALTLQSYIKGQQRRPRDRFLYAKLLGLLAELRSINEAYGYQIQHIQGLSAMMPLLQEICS
Summary of the method: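 Compounds tested at 15 concentrations on HepG2 cells stably harbouring hCAR and CYP2B6-2.2kb reporter constructs, co-treated with PK11195 (0.75 uM final), 24 h at 37 C; luminescent reporter signal quantified.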

[8] = qHTS assay to identify small molecule antagonists of the estrogen related receptor signaling pathway with the pleiotropic PPARgamma coactivator (PGC) from Tox21 10K library - cell viability counter screen (AID 1224840; active = well fitted cell-killing curve with a large enough effect in the repeat runs, not every such curve was filed as active; also: nearly all actives have a fitted effect of over 40% in size; also: potency is read from the fitted curve at half-maximal effect)
Summary of the method: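 Viability counter screen, PGC/ERR cells: 17.5 h compound exposure at 37 C, CellTiter-Fluor fluorescence endpoint.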

[9] = qHTS assay to identify small molecule antagonists of the estrogen related receptor signaling pathway with the pleiotropic PPARgamma coactivator (PGC) from Tox21 10K library (AID 1224841; call rule not given here; also: actives are mostly falling curves and most rising ones were filed inactive; nearly all actives have a fitted effect of over 50% in size; also: potency is read from the fitted curve at half-maximal effect)
Summary of the method: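 In the PGC/ERR line, DMSO solutions of test chemicals are pin-delivered to 2,000 cells/well six hours after dispensing. Following eighteen hours' incubation, One-Glo reagent is added and luminescence recorded.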

[10] = qHTS assay to identify small molecule agonists of the estrogen related receptor signaling pathway with the pleiotropic PPARgamma coactivator (PGC) from Tox21 10K library (AID 1224842); also: nearly all actives have a fitted effect of over 15% in size
Summary of the method: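 PGC/ERR reporter cell line, 2,000 cells per well, incubated 6 h at 37 C before 23 nL compound in DMSO was added. After 18 h at 37 C, One-Glo luminescence read following 30 min at room temperature.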

[11] = target: Thyrotropin receptor (Homo sapiens) (UniProt P16473); experiment: qHTS assay to identify small molecule agonists of the thyroid stimulating hormone receptor (TSHR) signaling pathway (AID 1224843; calls by dose curve; also: nearly all actives have a fitted effect of over 45% in size)
Sequence of Thyrotropin receptor (Homo sapiens) (P16473 whole entry, looked up): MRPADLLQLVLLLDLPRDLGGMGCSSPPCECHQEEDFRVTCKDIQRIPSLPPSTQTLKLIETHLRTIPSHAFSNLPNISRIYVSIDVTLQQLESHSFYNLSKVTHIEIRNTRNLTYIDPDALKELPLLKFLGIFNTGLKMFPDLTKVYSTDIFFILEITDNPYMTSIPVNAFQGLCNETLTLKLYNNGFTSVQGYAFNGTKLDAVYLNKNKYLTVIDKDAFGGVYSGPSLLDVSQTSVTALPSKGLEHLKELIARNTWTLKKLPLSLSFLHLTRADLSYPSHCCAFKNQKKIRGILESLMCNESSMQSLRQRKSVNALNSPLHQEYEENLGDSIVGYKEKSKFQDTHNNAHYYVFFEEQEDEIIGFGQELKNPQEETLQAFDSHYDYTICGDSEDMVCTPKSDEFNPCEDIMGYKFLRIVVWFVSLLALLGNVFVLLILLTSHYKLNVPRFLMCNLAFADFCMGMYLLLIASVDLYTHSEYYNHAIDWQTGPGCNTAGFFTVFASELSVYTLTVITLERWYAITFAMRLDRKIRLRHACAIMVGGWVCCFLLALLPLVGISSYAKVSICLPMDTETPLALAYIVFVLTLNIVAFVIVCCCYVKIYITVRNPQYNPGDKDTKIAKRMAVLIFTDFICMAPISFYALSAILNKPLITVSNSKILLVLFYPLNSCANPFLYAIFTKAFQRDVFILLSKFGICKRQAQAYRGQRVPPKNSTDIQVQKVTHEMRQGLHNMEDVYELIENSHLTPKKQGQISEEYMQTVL
Summary of the method: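 HEK293/TSHR, 800 cells/well; cpd 30 min RT; add cAMP-d2 + anti-cAMP-cryptate, 1 h RT; fluorescence read on plate reader. 15-pt titration, n=3.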

[12] = target: Nuclear receptor subfamily 1 group I member 3 (Homo sapiens) (UniProt Q14994); experiment: qHTS assay to identify small molecule antagonists of the constitutive androstane receptor (CAR) signaling pathway (AID 1224838); also: nearly all actives have a fitted effect of over 40% in size
Summary of the method: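 CITCO-stimulated (50 nM final) HepG2 cells stably transfected with hCAR and CYP2B6-2.2kb luciferase were exposed to compounds at 15 concentrations for 24 h at 37 C/5% CO2. A luciferase reagent was added and luminescence recorded after 30 min.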

[13] = qHTS assay to identify small molecule antagonists of the estrogen related receptor (ERR) signaling pathway - cell viability counter screen (AID 1224818); also: series mostly up to about 46 µM
Summary of the method: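 Cytotoxicity check run alongside the ERR antagonist screen: cells exposed to test compounds 17.5 h at 37 C, viability taken as CellTiter-Fluor fluorescence intensity.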

[14] = qHTS assay to identify small molecule antagonists of the estrogen related receptor (ERR) signaling pathway (AID 1224819;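 also: luminescence from an ERR-driven luciferase reporter measured with One-Glo reagent; series mostly up to about 46 µM; nearly all actives have a fitted effect of over 50% in size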)
Summary of the method: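 ERR reporter cells were plated at 2,000 cells/well and left 6 h at 37 C/5% CO2 before pin-tool transfer of compounds in DMSO. After 18 h at 37 C, One-Glo was added and luminescence was read 30 min later at room temperature.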

[15] = system: estrogen-related receptor alpha (ERRalpha) with PGC-1alpha coactivator, human; experiment: qHTS assay to identify small molecule antagonists of the estrogen related receptor signaling pathway with the pleiotropic PPARgamma coactivator (PGC) (AID 1224821; calls by dose curve;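 also: series mostly up to about 46 µM; lower luminescence signal means antagonism of PGC/ERR signalling; nearly all actives have a fitted effect of over 50% in size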)
Summary of the method: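 Screening used NTP's PGC/ERR cells, dosed via pin tool with compound in DMSO alongside positive and negative controls. After 18 h at 37 C, One-Glo reagent sat 30 min at room temperature before luminescence detection.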

[16] = qHTS assay to identify small molecule antagonists of the estrogen related receptor signaling pathway with the pleiotropic PPARgamma coactivator (PGC) cell viability counter screen (AID 1224822; also: series mostly up to about 46 µM)
Summary of the method: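 Viable cell signal (CellTiter-Fluor, 30 min, 37 C/5% CO2) was measured in PGC/ERR cells after a 17.5 h compound incubation.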

[17] = qHTS assay to identify small molecule agonists of the estrogen related receptor signaling pathway with the pleiotropic PPARgamma coactivator (PGC) (AID 1224823)
Summary of the method: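 In this quantitative high-throughput screen, an 18 h, 37 C treatment of PGC/ERR cells with compounds in DMSO preceded a One-Glo luminescence read taken after 30 min at room temperature.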

[18] = qHTS assay to identify small molecule antagonists of the retinoic acid receptor (RAR) signaling pathway (AID 1159552; also: nearly all actives have a fitted effect of over 50% in size)
Summary of the method: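 Test chemicals and DMSO controls were pin-transferred onto C3RL4 cells a day after seeding; retinol (1 uM final) followed at once. Luminescent reporter output was quantified after 6 hr of co-incubation and 30 min with detection reagent.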

[19] = qHTS assay to identify small molecule agonists of the retinoic acid receptor (RAR) signaling pathway (AID 1159553)
Summary of the method: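 Compounds dissolved in DMSO were pinned onto C3RL4 cells seeded the previous day, and plates were held 6 hr at 37 C. RARE-driven luciferase output was then read by luminescence.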

Measured: Potency

CC(C)CCCCCCCOC(=O)c1ccccc1C(=O)OCCCCCCCC(C)C
inactive: [1] | [2] | [3] | [4] | [5] | [6] | [7] | [8] | [9] | [10] | [11]

COP(=O)(OC)OC(Br)C(Cl)(Cl)Br (stereo not given)
inactive: [1] | [2] | [3] | [4] | [5] | [6] | [7]

O=C(O)C(O)C(O)C(=O)O (stereo not given)
inactive: [1] | [2] | [3] | [4] | [8]

CCCC1CCCCN1 (stereo not given)
inactive: [1] | [2] | [3] | [4] | [5] | [6] | [8] | [11]

C=CCOC(=O)C(C)(C)OC(=O)c1cc(-n2c(=O)cc(C(F)(F)F)n(C)c2=O)ccc1Cl
inactive: [1] | [2] | [4] | [5] | [6] | [12] | [8] | [10]

CC(O)CN1CCN(CC(=O)[O-])CCN(CC(=O)[O-])CCN(CC(=O)[O-])CC1.[Gd+3] (stereo not given)
inactive: [1] | [2] | [3] | [4] | [5] | [6] | [8] | [11]

O=C([O-])c1ccccn1.O=C([O-])c1ccccn1.O=C([O-])c1ccccn1.[Cr+3]
inactive: [1] | [2] | [3] | [4] | [5] | [6] | [12] | [7] | [8]

NCCc1cc(O)c(O)cc1O
inactive: [1] | [2] | [3] | [4] | [5] | [6] | [12] | [8]

Cc1ccc(N)c(C)c1
inactive: [1] | [2] | [3] | [4] | [5] | [6] | [8]

CCC1(C2=NCCN2)Cc2ccccc2O1 (stereo not given)
inactive: [1] | [2] | [13] | [14] | [15] | [16] | [17] | [3] | [4] | [5] | [6] | [8] | [9] | [10] | [11]

COc1ccc2c(c1OC)C(=O)O[C@H]2[C@@H]1c2cc3c(cc2CCN1C)OCO3
inactive: [1] | [2] | [13] | [16] | [4] | [12] | [8] | [11]
active: [3] 6.68 µM

CCC(C)(C)O
inactive: [1] | [2] | [3] | [4] | [5] | [6] | [7] | [8] | [11]

CCCCCCCCn1sccc1=O
active: [1] 1.95 µM and 2.04 µM | [2] 68.7 µM and 64.1 µM | [3] 27.4 µM and 16.1 µM | [4] 35.7 µM and 41.8 µM | [5] 61.3 µM and 25.5 µM | [6] 30.7 µM and 5.71 µM | [8] 30.7 µM and 11.4 µM | [9] 30.7 µM
inactive: [10]

C=CCOCC1CO1 (stereo not given)
inactive: [1] | [2] | [3] | [4] | [5] | [6] | [7] | [8] | [9] | [10] | [11]

CC(Oc1cccc(Cl)c1)C(=O)O (stereo not given)
inactive: [2] | [18] | [19] | [3] | [4] | [5] | [6] | [12] | [7] | [8] | [11]

CN1CC[C@]23c4c5ccc(O)c4O[C@H]2[C@@H](O)CC[C@H]3[C@H]1C5
inactive: [1] | [18] | [3] | [4] | [5] | [6] | [12] | [7] | [8]

O=C(O)c1ccc(=O)[nH]c1
inactive: [1] | [3] | [4] | [5] | [6] | [12] | [7] | [8] | [9] | [10] | [11]
